Holding throughout (assay): NCI-60 one-dose screen, 48 h (100 = growth as untreated, 0 = no growth, -100 = all killed)
Conditions in all cases: 10 µM unless noted

Experiment [1] deals with NCI-H23 lung.
The subject of experiment [2] is NCI-H226 lung.
The subject of experiment [3] is NCI-H322M lung.
The test system of experiment [4] is HOP-62 NSCLC.
Experiment [5] has as its system NCI-H460 lung.
The test system of experiment [6] is HOP-92 NSCLC.
Experiment [7] concerns NCI-H522 lung.
For experiment [8], the system named is A549/ATCC NSCLC.
Experiment [9] concerns 786-0 renal.
The subject of experiment [10] is COLO 205 colon.

The panel holds about 83,000 compounds, 20% with a hit somewhere; the sample as a whole holds those more often.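 Compound tested at a single concentration for 48 hours in 96-well plates; a percent growth value below 10 was scored as active.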 A number with no mark means an inactive call. Activity calls are given as the source filed them.

In the case of `Fc1cc2c(cc1Cl)N(c1ncnc3ccc(-c4cnc5[nH]ncc5c4)cc13)CC2`, the growth was 73.3% in experiment [1]; 49.5% in experiment [2]; 52.1% in experiment [3]; 54.8% in experiment [4]; 54.7% in [5]; 34.5% in experiment [6]. Further, the growth in experiment [7] was 55.9%; in experiment [8], 44%; in experiment [9] it was 65%; in [10], 79.2%.

For the compound `Brc1ccc2[nH]cc(-c3nonc3-c3c[nH]c4ccccc34)c2c1`, the growth in [1] is 45.2%; in [2], 66.7%; in experiment [3] it was 30.9%; in [4], 43.4%; in [5], 12.2%; in experiment [6] it was 32.1%. Further, the growth is 13.6% in experiment [7], 35.9% in [8], 67.3% in experiment [9] and 36.3% in [10].

With `COc1cc(CNS(=O)(=O)c2ccc(C)cc2)ccc1OCc1cn(-c2ccc(Br)cc2)nn1`, the growth in experiment [1] is 103%; in experiment [2], 93.5%; in experiment [3] it was 101%; in experiment [4], 92.4%; in [5], 110%; in experiment [6], 112%. In addition, the growth in [7] was 91.8%; in [8], 99.5%; in experiment [9], 109%; in [10], 120%.

As for `CCCCCCCCCCCCCCCCCCOc1ccccc1CC(=O)OCC[N+]1(C)CCCC1`, the growth in [1] is 8.45% (active); in experiment [2] it was 13.4%; in [3], 68.1%; in experiment [4] it was 53.5%; in [5], 27.5%; in experiment [6] it was 32.7%. For the same compound, the growth in experiment [7] is 6.85% (active); in experiment [8] it was 23%; in [9], 57.5%; in [10] it was 9.44% (active).

Regarding `COc1cc(-c2cc(-c3cccs3)c(C#N)c(N3CCOCC3)n2)cc(OC)c1OC`, the growth in [1] is 101%; in experiment [2] it was 111%; in [3] it was 100%; in experiment [4], 134%; in [5], 11.1%; in [6], 101%. Further, the growth is 80.3% in [7], 83.6% in experiment [8], 37.7% in [9] and 56.4% in experiment [10].

With `O=C(Nc1ncc(Cc2ccc(Cl)c(C(F)(F)F)c2)s1)c1ccc2nnsc2c1`, the growth is 37.4% in experiment [1]; 66.5% in experiment [2]; 69.2% in experiment [3]; 51.5% in experiment [4]; 27.2% in experiment [5]; 64.9% in [6]. The growth is 38.7% in [7], 40.7% in experiment [8], 53.2% in experiment [9] and 57.3% in [10].

In the case of `CC(C)c1ccc(NC(=O)Nc2ccc(NC(=O)CCCC(=O)NOCc3ccccc3)cc2)cc1`, the growth is 98.4% in experiment [1]; 85.2% in experiment [2]; 90.6% in experiment [3]; 91.2% in [4]; 77.9% in experiment [5]; 104% in experiment [6]. Moreover, the growth in [7] was 71.3%; in experiment [8], 85.3%; in experiment [9] it was 101%; in [10], 93.4%.

Consider `Cc1ccc(-c2nn(-c3ccccc3)cc2C=C2C(=O)ON=C2C(C)C)cc1`, for which the growth is 89.2% in [1]; 95.3% in [2]; 91.2% in experiment [3]; 88.6% in experiment [4]; 80% in experiment [5]; 86% in [6]. The growth in experiment [7] is 74%; in experiment [8], 86.8%; in experiment [9] it was 78.7%; in experiment [10] it was 114%.

Consider `CC1(C)c2[nH]c3ccccc3c2C[C@]2(C)[C@H]3CC=C4[C@@H]5C[C@@](C)(C(N)=O)CC[C@]5(C)CC[C@@]4(C)[C@]3(C)CC[C@@H]12`, for which the growth in experiment [1] was 51.2%; in experiment [2], 60.4%; in experiment [3] it was 76.1%; in experiment [4], 79.5%; in experiment [5], 52.6%; in [6] it was 80.6%. Also, the growth in experiment [7] is 52.5%; in experiment [8] it was 53.6%; in [9], 74.5%; in experiment [10], 58.9%.

Consider `Cc1nc2sc(C(=O)Nc3cccc(Cl)c3C)c(N)c2cc1C(=O)c1ccccc1`, for which the growth was 34.4% in experiment [1]; 5.27% (active) in [2]; 49.8% in experiment [3]; 21.2% in [4]; 7.35% (active) in experiment [5]; 41.6% in [6]. Also, the growth is 5.64% (active) in experiment [7], 19.9% in [8], 32.8% in experiment [9] and -36% (active) in experiment [10].

`O=C(Nc1cccnc1Nc1ccc(F)cc1)c1cn(Cc2cccc(Oc3ccccc3)c2)nn1`: the growth in experiment [1] was 74%; in experiment [2] it was 76.6%; in experiment [3] it was 78.9%; in [4], 84.7%; in experiment [5], 80.4%; in experiment [6] it was 84.8%. Further, the growth in experiment [7] was 64.7%; in [8], 61%; in [9] it was 79.2%; in experiment [10] it was 91.6%.

In the case of `CN1CCN(Cc2ccc(NC(=O)c3cncc(C#Cc4cnc(N)c5ccccc45)c3)cc2C(F)(F)F)CC1`, the growth is -74.1% (active) in experiment [1]; -91% (active) in [2]; -87.1% (active) in [3]; -74.7% (active) in experiment [4]; -77.3% (active) in [5]; -74.4% (active) in experiment [6]. Moreover, the growth in [7] was -73.2% (active); in experiment [8], -89.1% (active); in experiment [9], -79.6% (active); in [10], -78.1% (active).

`Clc1ccc(Sc2cnc(-c3ccccc3)o2)cc1`: the growth in experiment [1] was 95.5%; in [2] it was 106%; in [3] it was 91.9%; in [4], 94.4%; in experiment [5], 110%; in experiment [6] it was 86.1%. Also, the growth is 99.2% in experiment [7], 92% in experiment [8], 93.9% in experiment [9] and 110% in [10].

For the origin of these results see PubChem BioAssay (NCI).
